Measurements as given in PubChem BioAssay AID488922 (Johns Hopkins Ion Channel Center, 2010).
Screen size: about 310,000 compounds; about 3,800 (1.2%) were called active.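 How the source made its calls: active means ratio B-score over 3 SD below the library mean, with starting fluorescence within 5 SD of its mean; inactive means the rest, inconclusive results apart.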 What follows is part of a selection rich in actives, with near analogues and random picks from the rest.

Target: Potassium channel subfamily K member 9 (Homo sapiens) (UniProt Q9NPC2)
Experiment: KCNK9 potassium channel inhibitors, primary screen, HEK293 cells, thallium flux (AID 488922);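 on B-score: negative B-score means less thallium flux so channel inhibition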
Settings: HEK293 KCNK9, FluxOR thallium flux fluorescence, at 10 µM; stronger effect = lower value

Chain of Potassium channel subfamily K member 9 (Homo sapiens) (Q9NPC2 whole entry, looked up): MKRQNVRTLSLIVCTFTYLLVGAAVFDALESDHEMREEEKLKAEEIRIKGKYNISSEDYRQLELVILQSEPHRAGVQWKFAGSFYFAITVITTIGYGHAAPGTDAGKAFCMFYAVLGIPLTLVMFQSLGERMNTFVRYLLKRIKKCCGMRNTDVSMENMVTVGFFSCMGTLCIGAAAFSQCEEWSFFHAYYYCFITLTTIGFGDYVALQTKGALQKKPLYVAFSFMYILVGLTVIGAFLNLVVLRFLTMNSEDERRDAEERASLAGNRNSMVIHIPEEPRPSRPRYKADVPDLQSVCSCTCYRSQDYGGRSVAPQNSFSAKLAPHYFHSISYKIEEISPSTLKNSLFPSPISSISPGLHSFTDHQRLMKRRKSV

Compound	B-score
CCNC(=O)NC(=O)C(C)OC(=O)c1cc(S(=O)(=O)N2CCCCCC2)ccc1OC (stereo unspecified)	inactive
COCCNC(=S)N(Cc1cccnc1)Cc1ccc(OC)c(OC)c1	inactive
O=C(NN1C(=O)C2C3C=CC(O3)C2C1=O)c1ccccc1 (stereo unspecified)	inactive
CCOc1ccc2[nH]c(=O)c(CN(Cc3nnnn3Cc3ccccc3)CC3CCCO3)cc2c1 (stereo unspecified)	inactive
CN(C(=O)CSc1nc(C2CC2)nc2ccccc12)c1nc(-c2ccccc2)cs1	inactive
FC(F)(F)c1ccc2c3n(nc2c1)CCN=C3c1ccc(Cl)cc1	inactive
Fc1cccc(Cl)c1CSc1ccc(-c2ccco2)nn1	-14.1 (active)
Cc1cccc(N2CCN(C(c3ccccc3)c3nnnn3CC3CCCO3)CC2)c1C (stereo unspecified)	inactive
CCCCCCCCn1c2c(c(=N)c3c1CCC3)CCCC2	-14.2 (active)
COc1ccc(-c2csc(NC(=O)COC(=O)c3ccc(Br)o3)n2)cc1	inactive
CCOc1ccc(OCC(=O)Nc2c3c(nn2C(C)(C)C)CS(=O)(=O)C3)cc1	inactive
Cc1ccc(N2CC(C(=O)Nc3ccc(S(=O)(=O)N4CCCC4)cc3)CC2=O)cc1C (stereo unspecified)	inactive
CCOC(=O)c1ccc(S(=O)(=O)N(CCO)Cc2cc3cc(OC)c(OC)cc3[nH]c2=O)cc1	inactive
CNC(C)C#Cc1ccc2sc3cc(OC)c(OC)cc3c(=O)c2c1 (stereo unspecified)	inactive
Cn1cc(CCC(=O)NCc2ccc3c(c2)OCO3)c2ccccc21	inactive
COc1cc(NC(=S)NCCSc2ccc(C)cc2)cc(OC)c1	-9.28 (active)
CC1CCN(S(=O)(=O)c2nnc(NC(=O)COc3ccccc3F)s2)CC1	inactive
COc1ccc(-c2nc3n(c(=O)c2C#N)CCS3)c(OC)c1	inactive
COc1cccc(NC(=O)N2CCCC2C(=O)NC2CCCCC2)c1 (stereo unspecified)	inactive
Cn1nc(-c2ccccc2)c(-c2nc(-c3ccc(Cl)cc3)no2)c1Cl	-7.35 (active)
CCCCCCCC(=O)NC(Nc1ccccc1OC)C(Cl)(Cl)Cl (stereo unspecified)	inactive
O=C(O)/C=C/C(=O)NNc1ccc([N+](=O)[O-])cc1	inactive

Compound	B-score
CCOc1ccc(/C=N/NC(=O)CSc2ccccn2)cc1O	inactive
CCCCC(=O)Nc1ccccc1N1CCN(c2ccc(F)cc2)CC1	-13.2 (active)
COc1cc(/C=N/NC(=O)c2ccc(N3CCCC3=O)cc2)ccc1O	inactive
Cc1ccccc1NC(=S)NNC(=O)c1cccc(Br)c1	inactive
COc1ccc(NC(=O)NN2CCN(C)CC2)c(OC)c1	inactive
COCCCNC(=S)N1CCN(c2nc(-c3cccc(OC)c3)cs2)CC1	inactive
CNC(=S)N/N=C/c1cn(Cc2ccc(C)cc2)c2ccccc12	inactive
O=C(N/C(=C\c1ccc([N+](=O)[O-])cc1)C(=O)N1CCCCC1)c1ccco1	inactive
COc1ccc(CNS(=O)(=O)c2ccc(NC(=O)N3CCCCC3)cc2)cc1	inactive
Cn1ncc2c(N3CCCCC3)nc(NCCCO)nc21	inactive
CCc1ccc(NC(=O)Cn2nc(C)c([N+](=O)[O-])c2C)cc1	inactive
O=C(C[C@H]1C(=O)N(c2ccc(F)c(F)c2)C[C@@H]1Cc1ccccc1)Nc1ccccc1	-12.2 (active)
COc1ccc(-n2ncc3c2CC(C)(C)CC3NC(=O)CCc2c(C)noc2C)cc1 (stereo unspecified)	inactive
CCOC(=O)N/N=C/c1cn(Cc2ccccc2Cl)c2ccccc12	-9.45 (active)
COc1ccc(NC(=O)C(=O)NCC(=O)Nc2cccc(C(F)(F)F)c2)cc1	inactive
CCC(C)n1c(-c2cc(OC)c(OC)c(OC)c2)nc2nc3ccccc3nc21 (stereo unspecified)	-15.1 (active)
COc1cc(Cl)c(C)cc1NC(=O)CSc1nnc(-c2cccnc2)n1Cc1ccco1	inactive
O=[N+]([O-])c1ccc2c(c1)Nc1nc3ccccc3nc1N2	inactive
COc1cccc(-c2cnc(OC(C)(C)C)nc2OC(C)(C)C)c1	-8.72 (active)
C/C(=N\N(C)C)c1ccc(OCCOc2ccc([N+](=O)[O-])cc2)cc1	inactive
O=C(CN(c1ccccc1)S(=O)(=O)c1ccc(Cl)cc1)Nc1ccccc1C(=O)N1CCCC1	inactive
CCOc1ccccc1NC(=S)N1CCN(c2cccc(C)c2C)CC1	-6.79 (active)

Compound	B-score
O=C(NC(=S)Nc1ccc2oc(=O)ccc2c1)c1ccc(-c2cccc(Cl)c2Cl)o1	inactive
O=C(O)COCC(=O)NCc1csc2ccc(Cl)cc12	inactive
CCCNC(=O)CN(Cc1ccccc1F)S(=O)(=O)c1ccc(C)cc1	inactive
Oc1ccccc1N1CCN(c2ncnc3sc(-c4ccccc4)cc23)CC1	inactive
Cc1ccc(OCCCn2c(=O)oc3ccccc32)cc1	inactive
Cc1cc(C)cc(Oc2c(C(F)(F)F)oc3cc(OCC(=O)O)ccc3c2=O)c1	inactive
CC1=CC(=C(C#N)c2nc3ccccc3s2)C=C(C)N1c1ccc(F)cc1F	inactive
NC(=O)c1sc2nc3c(c(-c4ccccc4)c2c1N)CCC3	inactive
COc1cc(NC(=S)NCc2ccc(S(N)(=O)=O)cc2)cc(OC)c1	inactive
O=C1c2ccccc2S(=O)(=O)N1Cc1c(F)cccc1Cl	inactive
Cc1nn(CC(=O)NCc2ccccn2)c(C)c1[N+](=O)[O-]	inactive
Cc1cc(C)nc(-n2nc(C)cc2NC(=O)c2ccc(F)cc2F)n1	inactive
CCNC(=S)N(CCc1c(C)[nH]c2ccc(C)cc12)Cc1ccco1	inactive
Cc1cc([N+](=O)[O-])ccc1NC1CCCC1	inactive
COCCNc1cc(-c2ccccc2)nc2cc(-c3cccc(F)c3)nn12	-9.68 (active)
CC(CC(=O)Nc1cc(C(F)(F)F)ccc1Cl)c1ccccc1 (stereo unspecified)	inactive
O=C(Oc1ccc(Br)cc1C(=S)N1CCOCC1)c1cccc([N+](=O)[O-])c1	-16.4 (active)
CC(=O)N(C1=C(Cl)C(=O)c2ccccc2C1=O)c1ccc(C(=O)O)cc1	-6.74 (active)
Cc1c(C(=O)NCC2CCCO2)sc2nc(-c3ccccc3)cn12 (stereo unspecified)	inactive
O=C(NCCCO)/C(=C\C=C\c1ccccc1)NC(=O)c1ccccc1Cl	inactive
O=C(Nc1ccccc1)O/N=C1/CCCc2occc21	inactive
CC1CC(C)CN(S(=O)(=O)c2cccc3nonc23)C1 (stereo unspecified)	inactive

Compound	B-score
CCO[C@H]1OC(C(=O)NCc2ccccc2)=C[C@@H](c2coc3ccccc3c2=O)[C@@H]1CCCO	inactive
CCOc1ccc2[nH]c(=O)c(CN(Cc3nnnn3CCc3ccccc3)CC3CCCO3)cc2c1 (stereo unspecified)	-9.63 (active)
Oc1ccccc1CN1CCN(C(c2ccccc2)c2ccccc2)CC1	inactive
CC(Sc1nc2cc(Cl)ccc2s1)C(=O)Nc1ccc2c(c1)OCO2 (stereo unspecified)	-7.35 (active)
COc1ccccc1C(c1nnnn1C(C)(C)C)N1CCN(Cc2ccccc2)CC1 (stereo unspecified)	-21.5 (active)
Cc1onc(-c2ccccc2Cl)c1C(=O)OCc1nnc(-c2ccccc2)o1	inactive
CS(=O)(=O)N(CC(=O)Nc1ccc(F)cc1)C1CCCCC1	inactive
COc1ccc(CNC(=O)C2CCCC2)cc1	inactive
Cc1cccc(NC(=O)c2sc3nc(N4CCOCC4)c4c(c3c2N)CCCC4)c1	inactive
CCCN1C(=O)C(Cc2nc3ccccc3c(=O)n2-c2ccccc2)c2cc(C)ccc21 (stereo unspecified)	-9.54 (active)
COc1cc(C(=O)NCC2(c3ccccc3)CCCC2)ccc1OC(C)C	inactive
Cc1cccc(NC(=O)c2sc3nc4c(c(-c5ccco5)c3c2N)CCC4)c1	-10.4 (active)
Cc1c(Cl)cccc1NC(=S)N(Cc1ccccc1)Cc1cccnc1	inactive
COc1ccc([N+](=O)[O-])cc1-c1nc2ccccc2nc1-c1ccccc1	-9.17 (active)
O=C(O)CSc1c2c(nc3cc(C(=O)Nc4cccc(C(F)(F)F)c4)ccc13)CCCC2	inactive
CC(C)(C)n1nnnc1C(c1ccc(F)cc1)N1CCN(Cc2ccc3c(c2)OCO3)CC1 (stereo unspecified)	inactive
COc1cc2c(C(=O)N(C)c3cc(Cl)ccc3OC)cn(C)c(=O)c2cc1OC	inactive
c1ccc(C2=Nc3cccc4cccc(c34)N2)cc1	inactive
O=C(/C=C/c1cccc(C(F)(F)F)c1)N1CCN(c2ccccn2)CC1	inactive
CCOc1ccc(NC(=O)CN(C)C(=O)COc2cccc(CC)c2)cc1OCC	inactive
COCCNc1ncnc2c1nc1n2CCCC1	inactive
Cc1cc(C)c(SCCc2ccncc2)c(C)c1	inactive

Compound	B-score
CNC(=S)N1N=C(c2ccccc2)CC1c1ccc(Br)cc1 (stereo unspecified)	inactive
CCOc1ccc(NS(=O)(=O)c2ccc(C(=O)NC3CCN(Cc4ccccc4)CC3)cc2)cc1	inactive
CCOC(=O)C1CCCN(S(=O)(=O)c2ccc(-n3cnnn3)c(C)c2)C1 (stereo unspecified)	inactive
CCOC(=O)C(C)Sc1nc2ccccc2c(=O)n1CC1CCCCC1 (stereo unspecified)	-11.7 (active)
CCOC(=O)c1ccc(NC(=O)Cc2cccs2)cc1	inactive
CC1CCCCC1NC(=O)COC(=O)Cc1ccc(Br)cc1 (stereo unspecified)	inactive
CC(C)C[C@@H](CO)N1CCN(Cc2ccc(O)cc2)CCC1=O	inactive
CCc1ccc(C(CNc2nc(C(F)(F)F)nc3ccccc23)N(C)C)cc1 (stereo unspecified)	inactive
CCC(C)NC(=O)CN(C1CCCCC1)S(C)(=O)=O (stereo unspecified)	inactive
CCOc1ccc(C2c3[nH]c4ccccc4c3CCN2Cc2cn(CC)nc2C)cc1 (stereo unspecified)	inactive
COc1ccc(CCn2nnnc2C(c2ccccc2)N2CCN(C)CC2)cc1OC (stereo unspecified)	inactive
CCSC1=NCCN1C(=O)c1ccc(S(=O)(=O)N(CC)CC)cc1	inactive
Cc1ccc(CNC(=O)C2(C(F)(F)F)C/C(=C\Cc3ccccc3)CCCO2)o1 (stereo unspecified)	inactive
CCN(CC)CCn1cnc2c1c(=O)n(CCOC(=O)c1cc(OC)c(OC)c(OC)c1)c(=O)n2C	inactive
CC(C)C(c1nnnn1CCc1ccccc1)N1CCN(C(=O)c2ccco2)CC1 (stereo unspecified)	inactive
Cc1ccc(S(=O)(=O)N2CCN(CC(=O)N/N=C/c3ccc(Br)s3)CC2)cc1	inactive
CN(CC(=O)Nc1ccc(S(=O)(=O)N2CCCC2)cc1)Cc1ccc(Cl)c(Cl)c1	inactive
OCCCNC(c1ccccc1)c1ccc(O)cc1 (stereo unspecified)	inactive
